In the library only some 11% were active in any assay of this set; here they are far more common.
ALDH1A1 block = qHTS Assay for Inhibitors of Aldehyde Dehydrogenase 1 (ALDH1A1); AID 1030, 2008; hit rate 7.3% among 220,000; Aldehyde dehydrogenase 1A1 (Homo sapiens), P00352; Purified ALDH1A1, NADH fluorescence, propionaldehyde substrate; Potency, µM (doses to about 75.3 µM), inactives show at the top dose activity, negative = inhibition, hits mostly inhibitors;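 further: potency means the concentration at half of the fitted maximal effect; plate controls were no enzyme wells and a reference inhibitor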
HPGD inh = qHTS Assay for Inhibitors of HPGD (15-Hydroxyprostaglandin Dehydrogenase); 15-hydroxyprostaglandin dehydrogenase [NAD(+)] (Homo sapiens), P15428; purified HPGD, NADH fluorescence kinetic, PGE2 substrate; Potency, µM, without a hit: at the highest dose activity change, negative = inhibition, hits mostly inhibitors; hit rate 4.3% among 150,000; AID 894, 2007; further: potency means the concentration at half of the fitted maximal effect
Target sequence (P15428 whole entry, looked up): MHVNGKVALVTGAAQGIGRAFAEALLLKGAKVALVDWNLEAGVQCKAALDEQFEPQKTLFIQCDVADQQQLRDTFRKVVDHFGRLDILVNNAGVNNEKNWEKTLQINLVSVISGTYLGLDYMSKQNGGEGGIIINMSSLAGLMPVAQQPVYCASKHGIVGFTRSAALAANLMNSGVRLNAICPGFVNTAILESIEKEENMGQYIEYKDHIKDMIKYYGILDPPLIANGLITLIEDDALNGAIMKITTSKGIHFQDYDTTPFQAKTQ
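NADH formation kinetics: reaction with 30 uM PGE2 and 1 mM NAD+ (final), 20 nM enzyme, Tris-HCl pH 8 with Tween 20, after 15 min compound preincubation at room temperature. Fluorescence change, last versus first of five reads.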
PNC assembly inh = High Content Assay for Compounds that inhibit the Assembly of the Perinucleolar Compartment; PC3M PTB-GFP, PNC prevalence imaging, 16 h; active compounds read low; activity change (PNC), negative = inhibition, % at 10 µM; hit rate 3.1% among 140,000; AID 2417, 2010;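 active means readout at or below -70, meaning at least 70% loss of cells showing the perinucleolar compartment, a nuclear body marking cancer cells; inconclusive means readout between -30 and a set limit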;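 further: plate controls were DMSO wells for no effect and camptothecin positive control wells for full effect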
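PC3M cells stably expressing PTB-GFP, 750–1000 cells/well, treated 16 h at 37 °C with compound (23 nl of library stock), in duplicate. After paraformaldehyde fixation and Hoechst stain, imaged at 20x; PNC prevalence scored by image analysis.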
An asterisk follows results filed as active; [ ] = remark or other dose. Unless noted, the call rests on the fitted dose curve; in most records, active means well fitted inhibition curve with a large enough effect (not every such curve was filed as active); inconclusive means small, poorly fitted or top-dose-only effect, or another doubt; inactive means no such curve, though single readings can be large or run the other way. Unless noted, on the % scale 0 is the no-effect control and ±100 the full control effect.

Cn1sc(NC(=O)c2cccc(Cl)c2)nc1=O was read as ALDH1A1 block 5.4%, HPGD inh -7.9% and PNC assembly inh 22.8.
CCn1nc(C)c(NC(=O)/C=C/c2cnn(C)c2)c1C was read as ALDH1A1 block -1.8%, HPGD inh 1.8% and PNC assembly inh -28.8.
CC[C@](N)(CCC(=O)O)C(=O)O was read as ALDH1A1 block -7.8% and HPGD inh -3.6%.
NC(=O)c1ccccc1N/C=C/C(=O)c1cccs1 was read as ALDH1A1 block inconclusive, HPGD inh -4.5% and PNC assembly inh -93.8*.
COC(=O)c1ccccc1NC(=O)CSCC(=O)Nc1ccc(F)cc1 was read as ALDH1A1 block -6.6%, HPGD inh -6.4% and PNC assembly inh 13.8.
CCOC(=O)C1=C(C)C(c2ccccc2)NC(=S)N1 (stereo unspecified) was read as ALDH1A1 block 2.51µM*, HPGD inh 2.4% and PNC assembly inh 29.4.
`O=C(Cc1ccc([N+](=O)[O-])cc1)Nc1ccc(O)cc1C(=O)O` gave ALDH1A1 block 1.8%, HPGD inh -14.0% and PNC assembly inh 11.8.
Cc1cc(Cl)c(S(=O)(=O)N2CCSCC2)cc1OCC(=O)NC1CCCCC1 was read as ALDH1A1 block 7.94µM*, HPGD inh -15.1% and PNC assembly inh -9.3.
For NC(N)=O the results were ALDH1A1 block 6.8% and HPGD inh -8.4%.
Screening O=C1CCCCCN1CSc1nc2ccccc2s1 returned ALDH1A1 block 12.6µM*, HPGD inh -23.8% and PNC assembly inh -7.2.
`O=S(=O)(c1ccc2ccccc2c1)N1CCN(C2Cc3ccccc3C2)CC1` gave ALDH1A1 block 28.2µM*, HPGD inh -10.1% and PNC assembly inh -7.3.
For COc1ccc(C)cc1-n1nnnc1SCC1CCCO1 (stereo unspecified) the results were ALDH1A1 block 12.6µM*, HPGD inh -13.4% and PNC assembly inh 49.0.
Screening O=C1c2ccccc2C(=O)C12OC2c1cccc2ccccc12 (stereo unspecified) returned ALDH1A1 block 1µM*, HPGD inh inconclusive and PNC assembly inh inconclusive.
For CCN1C(=O)C=CC1=O the results were ALDH1A1 block inconclusive and HPGD inh -10.6%.
`Cc1cc(Cl)ccc1OCCCC(=O)NC1CCN(C)CC1` gave ALDH1A1 block 0.6%, HPGD inh -2.2% and PNC assembly inh 43.2.
For Cc1ccc(S(=O)(=O)Oc2ccc(/C=N/NC(=O)c3nn(C)cc3Cl)cc2)cc1 the results were ALDH1A1 block inconclusive, HPGD inh -27.5% and PNC assembly inh -100.0*.
For COC(=O)[C@H]1C[C@@H]2CC[C@@H](O)C[C@@H]2N1Cc1c(F)cccc1Cl the results were ALDH1A1 block -1.1% and HPGD inh -2.2%.
`CCOC(=O)c1c(NC(=O)CN2CCOCC2)sc2c1CCCC2=O` gave ALDH1A1 block inconclusive, HPGD inh -13.1% and PNC assembly inh -12.5.
CCN1CCN(C(=O)Nc2cc(Cl)ccc2OC)CC1 was read as ALDH1A1 block 6.5%.
`CCCCNC(=O)c1cn(-c2ccc(OCC)cc2)c(=O)c2cc(OC)c(OC)cc12` gave ALDH1A1 block 25.4%, HPGD inh -19.2% and PNC assembly inh inconclusive.
Screening O=C(NC1CCCC1)c1cnc2n(c1=O)CCS2 returned ALDH1A1 block inconclusive, HPGD inh 35.5µM* and PNC assembly inh -25.9.
`Cc1ccc(Cl)cc1N(CC(=O)Nc1cccc(N(C)S(C)(=O)=O)c1)S(C)(=O)=O` gave ALDH1A1 block -4.8%.
`O=C(CSc1ccc(-c2ccco2)nn1)NC1CCCCC1` gave ALDH1A1 block 3.98µM*.
For COc1ccc(-c2cn3cccnc3n2)cc1F the results were ALDH1A1 block inconclusive, HPGD inh inconclusive and PNC assembly inh 4.8.
`Cc1cnc(C(=O)Nc2ccc(C)c(S(=O)(=O)N(C)C)c2)cn1` gave ALDH1A1 block inconclusive, HPGD inh -13.8% and PNC assembly inh 0.1.
Screening CC1=CCC2C(=O)N(c3cc(C)on3)C(=O)C2C1 (stereo unspecified) returned ALDH1A1 block -3.3%, HPGD inh -11.4% and PNC assembly inh inconclusive.
For COCCCNC(=O)CCc1nc(-c2ccccc2)no1 the results were ALDH1A1 block -9.9%, HPGD inh inconclusive and PNC assembly inh -19.3.
`CCOc1ccc(C(O)C(CN2CCOCC2)c2ccccc2)cc1` (stereo unspecified) gave ALDH1A1 block inconclusive, HPGD inh -11.5% and PNC assembly inh inconclusive.
For O=C(CSc1ccc(-c2ccco2)nn1)NC1CCCC1 the results were ALDH1A1 block 35.5µM*.
CS(=O)(=O)Cc1cc(Sc2ccccc2)nc(-c2ccncc2)n1 was read as ALDH1A1 block 11.2µM*.
Screening CCSc1ncc(Cl)c(C(=O)Nc2sc3c(c2C(=O)NCc2cccnc2)CCCC3)n1 returned ALDH1A1 block inconclusive, HPGD inh -17.8% and PNC assembly inh -19.6.
For CCOC(=O)N1CCN(C(=O)CS(=O)(=O)c2cn(Cc3cccc(F)c3)c3ccccc23)CC1 the results were ALDH1A1 block inconclusive, HPGD inh -16.5% and PNC assembly inh -8.7.
For CCCCNC(=O)OCCNC(=O)NC the results were ALDH1A1 block 0.0%, HPGD inh 3.5% and PNC assembly inh -7.3.
For COc1ccc(N(C)C2=NS(=O)(=O)c3ccccc32)cc1 the results were ALDH1A1 block 12.8%, HPGD inh -11.2% and PNC assembly inh -101.2*.
For C=CCSC1=N/C(=C\c2sccc2C)C(=O)S1 the results were ALDH1A1 block 1.6%, HPGD inh -11.8% and PNC assembly inh -4.6.
`CCSc1nc(C)cc(Oc2ccc(=O)n(C)n2)n1` gave ALDH1A1 block 2.6%, HPGD inh -3.9% and PNC assembly inh -17.1.
`COc1ccc(C(NC(=O)/C=C/c2ccco2)c2ccc(OC)c(OC)c2)cc1` (stereo unspecified) gave ALDH1A1 block 20µM*, HPGD inh inconclusive and PNC assembly inh 1.0.
Screening CCN(CC(=O)Nc1ccc2c(c1)OCCO2)Cc1cc(=O)n2ccsc2n1 returned ALDH1A1 block 20µM*.
COC(=O)CNC(=O)C(C)NC(=O)OCc1ccccc1 (stereo unspecified) was read as ALDH1A1 block 13.8%, HPGD inh -1.3% and PNC assembly inh -126.9*.
COc1cccc2c1C(=O)c1c(O)c3c(c(O)c1C2=O)C[C@@](O)(C(=O)CO)C[C@@H]3O[C@@H]1C[C@H](N)[C@H](O)[C@H](C)O1 was read as ALDH1A1 block 20µM* and HPGD inh -8.1%.
Screening CCCCC(=O)NC(=S)Nc1nnn(CCC)n1 returned ALDH1A1 block 0.501µM*.
For COc1cc(C)nc(N2CCCC(C(=O)Nc3ccccc3Br)C2)n1 (stereo unspecified) the results were ALDH1A1 block 8.8%.

Screening data as filed in PubChem BioAssay.
